Measured values: paper PMC11062922 (Nature Chemical Biology, 2023)
Read-outs that look alike come from different tables or passages of the source.

Experiments:
[1] = system: FLT4; parameters: species or system human, MV4-11 + K-562 + COLO205 + SK-N-BE2 + OVCAR-8; settings: read-out: apparent Kd, n = 1
[2] = system: FLT3; parameters: species or system human, MV4-11 + K-562 + COLO205 + SK-N-BE2 + OVCAR-8; settings: read-out: apparent Kd, n = 1
[3] = system: MAP3K1; parameters: species or system human, MV4-11 + K-562 + COLO205 + SK-N-BE2 + OVCAR-8; settings: read-out: apparent Kd; compound concentrations:100 nM and 1000 nM (sheet 'Samples'); n = 1
[4] = system: MAP4K5; parameters: species or system human, MV4-11 + K-562 + COLO205 + SK-N-BE2 + OVCAR-8; settings: read-out: apparent Kd; compound concentrations:100 nM and 1000 nM (sheet 'Samples'); n = 1
[5] = system: NUAK1; parameters: species or system human, MV4-11 + K-562 + COLO205 + SK-N-BE2 + OVCAR-8; settings: read-out: apparent Kd; compound concentrations:100 nM and 1000 nM (sheet 'Samples'); n = 1
[6] = system: NUAK2; parameters: species or system human, MV4-11 + K-562 + COLO205 + SK-N-BE2 + OVCAR-8; settings: read-out: apparent Kd; compound concentrations:100 nM and 1000 nM (sheet 'Samples'); n = 1
[7] = system: SLK; parameters: species or system human, MV4-11 + K-562 + COLO205 + SK-N-BE2 + OVCAR-8; settings: read-out: apparent Kd; compound concentrations:100 nM and 1000 nM (sheet 'Samples'); n = 1
[8] = system: STK10; parameters: species or system human, MV4-11 + K-562 + COLO205 + SK-N-BE2 + OVCAR-8; settings: read-out: apparent Kd; compound concentrations:100 nM and 1000 nM (sheet 'Samples'); n = 1
[9] = system: GAK; parameters: species or system human, MV4-11 + K-562 + COLO205 + SK-N-BE2 + OVCAR-8; settings: read-out: apparent Kd; compound concentrations: 100 nM and 1000 nM (sheet 'Samples'), CATDS: 0.42692129692206698; n = 1
[10] = system: NLK; parameters: species or system human, MV4-11 + K-562 + COLO205 + SK-N-BE2 + OVCAR-8; settings: read-out: apparent Kd; compound concentrations: 100 nM and 1000 nM (sheet 'Samples'), CATDS: 0.239785961160628; n = 1
[11] = system: RIPK2; parameters: species or system human, MV4-11 + K-562 + COLO205 + SK-N-BE2 + OVCAR-8; settings: read-out: apparent Kd; compound concentrations: 100 nM and 1000 nM (sheet 'Samples'), CATDS: 0.40204852474639502; n = 1
[12] = system: PDGFRB; parameters: species or system human, MV4-11 + K-562 + COLO205 + SK-N-BE2 + OVCAR-8; settings: read-out: apparent Kd; compound concentrations: 100 nM and 1000 nM (sheet 'Samples'), CATDS: 0.20817935834978499; n = 1
[13] = system: PIP4K2C; parameters: species or system human, MV4-11 + K-562 + COLO205 + SK-N-BE2 + OVCAR-8; settings: read-out: apparent Kd; compound concentrations: 100 nM and 1000 nM (sheet 'Samples'), CATDS: 0.16088368333560399; n = 1
[14] = molecular target: Q6ZSR9 (human, UniProt Q6ZSR9); parameters: species or system MV4-11 + K-562 + COLO205 + SK-N-BE2 + OVCAR-8; settings: read-out: apparent Kd; compound concentrations: 100 nM and 1000 nM (sheet 'Samples'), CATDS: 0.15174967066440201; n = 1
[15] = system: GSK3A; parameters: species or system human, MV4-11 + K-562 + COLO205 + SK-N-BE2 + OVCAR-8; settings: read-out: apparent Kd, n = 1
[16] = system: GSK3B; parameters: species or system human, MV4-11 + K-562 + COLO205 + SK-N-BE2 + OVCAR-8; settings: read-out: apparent Kd, n = 1
[17] = system: PRKCA; parameters: species or system human, MV4-11 + K-562 + COLO205 + SK-N-BE2 + OVCAR-8; settings: read-out: apparent Kd; compound concentrations:100 nM and 1000 nM (sheet 'Samples'); n = 1
[18] = system: PRKCB; parameters: species or system human, MV4-11 + K-562 + COLO205 + SK-N-BE2 + OVCAR-8; settings: read-out: apparent Kd; compound concentrations: 100 nM and 1000 nM (sheet 'Samples'), CATDS: 0.217434450418582; n = 1
[19] = system: PRKCD; parameters: species or system human, MV4-11 + K-562 + COLO205 + SK-N-BE2 + OVCAR-8; settings: read-out: apparent Kd; compound concentrations:100 nM and 1000 nM (sheet 'Samples'); n = 1
[20] = system: RPS6KA6; parameters: species or system human, MV4-11 + K-562 + COLO205 + SK-N-BE2 + OVCAR-8; settings: read-out: apparent Kd; compound concentrations:100 nM and 1000 nM (sheet 'Samples'); n = 1
[21] = system: RPS6KB1; parameters: species or system human, MV4-11 + K-562 + COLO205 + SK-N-BE2 + OVCAR-8; settings: read-out: apparent Kd; compound concentrations:100 nM and 1000 nM (sheet 'Samples'); n = 1
[22] = compound concentrations:100 nM and 1000 nM (sheet 'Samples')

Sequence of Q6ZSR9 (Q6ZSR9 whole entry, looked up): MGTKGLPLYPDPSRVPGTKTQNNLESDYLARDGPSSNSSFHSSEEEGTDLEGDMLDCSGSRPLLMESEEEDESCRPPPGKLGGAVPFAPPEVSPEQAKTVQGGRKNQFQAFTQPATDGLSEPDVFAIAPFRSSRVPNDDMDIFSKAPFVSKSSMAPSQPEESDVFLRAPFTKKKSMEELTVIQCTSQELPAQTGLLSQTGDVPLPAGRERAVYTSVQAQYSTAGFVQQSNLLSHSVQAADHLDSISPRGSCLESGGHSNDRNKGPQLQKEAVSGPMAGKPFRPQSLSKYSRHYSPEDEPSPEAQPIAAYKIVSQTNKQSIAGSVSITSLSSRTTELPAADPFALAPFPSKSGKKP

**Q.** `COc1ccc(-c2nn3ncccc3c2-c2ccnc(Nc3ccc(Cl)c(C(F)(F)F)c3)n2)cc1` [GW829115X] was tested. Which potency estimated from few doses ([1]; compound concentrations: 100 nM and 1000 nM (sheet 'Samples'), CATDS: 1) did it give?
**A.** 635 nM

**Q.** With `C[C@@H](Oc1cc(-n2cnc3cc(-c4cnn(C)c4)ccc32)sc1C(N)=O)c1ccccc1Cl` [GSK580432A] as the compound, how does the potency estimated from few doses [2, 22] read?
**A.** 1300 nM

**Q.** What about the potency estimated from few doses [1, 22] of the same compound?
**A.** 1610 nM

**Q.** What about the potency estimated from few doses [3] of the same compound?
**A.** 129 nM

**Q.** And the potency estimated from few doses [4]?
**A.** 1040 nM

**Q.** What about the potency estimated from few doses [5] of the same compound?
**A.** 598 nM

**Q.** And the potency estimated from few doses [6]?
**A.** 525 nM

**Q.** And the potency estimated from few doses [7]?
**A.** 615 nM

**Q.** What about the potency estimated from few doses [8] of the same compound?
**A.** 160 nM

**Q.** Which results are given for `COc1cc(Nc2ccnc3ccc(C(F)(F)F)cc23)cc(OC)c1OC` [GW577382X]?
**A.** potency estimated from few doses [9]: 305 nM; potency estimated from few doses [10]: 1230 nM; potency estimated from few doses [11]: 340 nM

**Q.** With `COc1cc(Nc2ncc(-c3ccccc3)o2)cc(OC)c1OC` [GW627512B] as the compound, how does the potency estimated from few doses ([2]; compound concentrations: 100 nM and 1000 nM (sheet 'Samples'), CATDS: 0.90210431278154302) read?
**A.** 20.2 nM

**Q.** And the potency estimated from few doses ([1]; compound concentrations: 100 nM and 1000 nM (sheet 'Samples'), CATDS: 0.159173325469706)?
**A.** 1850 nM

**Q.** And the potency estimated from few doses [12]?
**A.** 858 nM

**Q.** And the potency estimated from few doses [13]?
**A.** 1790 nM

**Q.** What about the potency estimated from few doses [14] of the same compound?
**A.** 2170 nM

**Q.** With `CCS(=O)(=O)c1ccc(OC)c(Nc2ncc(-c3cccc(-c4ccccc4F)c3)o2)c1` [GW678313X] as the compound, how does the potency estimated from few doses [1, 22] read?
**A.** 423 nM

**Q.** With `Cn1cc(C2=C(c3c4n(c5ccccc35)CCC(CN)CC4)C(=O)NC2=O)c2ccccc21` (stereo not drawn) [RO0319371-000] as the compound, how does the potency estimated from few doses [15, 22] read?
**A.** 608 nM

**Q.** What about the potency estimated from few doses [16, 22] of the same compound?
**A.** 504 nM

**Q.** What about the potency estimated from few doses [17] of the same compound?
**A.** 22.2 nM

**Q.** And the potency estimated from few doses [18]?
**A.** 52.3 nM

**Q.** And the potency estimated from few doses [19]?
**A.** 31.6 nM

**Q.** What about the potency estimated from few doses [20] of the same compound?
**A.** 342 nM

**Q.** What about the potency estimated from few doses [21] of the same compound?
**A.** 306 nM

**Q.** What about the potency estimated from few doses [7] of the same compound?
**A.** 2120 nM

**Q.** How did the potency estimated from few doses ([15]; compound concentrations: 100 nM and 1000 nM (sheet 'Samples'), CATDS: 0.46645523537497902) turn out when `Cn1cc(C2=C(c3cn(C)c4cc(C(=O)O)ccc34)C(=O)NC2=O)c2ccccc21` [RO0319318-000] was run?
**A.** 612 nM

**Q.** And the potency estimated from few doses ([16]; compound concentrations: 100 nM and 1000 nM (sheet 'Samples'), CATDS: 0.53874330478413901)?
**A.** 458 nM

**Q.** How did the potency estimated from few doses ([15]; compound concentrations: 100 nM and 1000 nM (sheet 'Samples'), CATDS: 0.57799072500507098) turn out when `Cn1cc(C2=C(c3cccc(OCC(O)CO)c3)C(=O)NC2=O)c2ccccc21` (stereo not drawn) [RO5198354-000] was run?
**A.** 370 nM

**Q.** What about the potency estimated from few doses ([16]; compound concentrations: 100 nM and 1000 nM (sheet 'Samples'), CATDS: 0.44055416886874998) of the same compound?
**A.** 644 nM
